PubChem BioAssay (NCATS)
Inconclusive results are not listed. Activity calls are given as the source filed them. Calls come from the whole dose curve; as a rule, active = well fitted curve in the direction sought with a large enough effect; inconclusive = small, poorly fitted or top-dose-only effect, or another doubt; inactive = no such curve, though single readings can be large or run the other way.

assay: KB-8-5-11 P-gp reporter qHTS against the NCATS DSHEA and TCM libraries (AID 1919977); settings: KB-8-5-11 cells; series mostly up to 26.1 µM
Text: Assay Development and Screening Technology Laboratory (ADST)
National Center for Advancing Translational Sciences (NCATS), Rockville, MD
National Institute of Health (NIH), Bethesda, Maryland
Dietary Supplements and Natural Products have minor oversight of their safety and efficacy. We assembled a collection of Dietary Supplements and Natural Products (DSNP) as well as Traditional Chinese Medicinal (TCM) Plant extracts, which were screened against an in vitro panel of assays, including a liver cytochrome p450 enzyme panel, CAR/PXR signaling pathways, and P-gp transporter assays, to assess their activity. This pipeline facilitated the interrogation of Natural Product-Drug Interaction (NaPDI) through prominent metabolizing pathways. In addition, we compared the activity profiles of the DSNP/TCM substances with those of an approved drug collection. Many of the approved drugs have well-annotated mechanisms of action (MOA) while the MOAs for most of the DSNP and TCM samples remain unknown. Based on the premise that compounds with similar activity profiles tend to share similar targets or MOA, we clustered the library activity profiles to identify overlap with the NCATS Pharmaceutical Collection to predict the MOAs of the DSNP/TCM substances. Overall, we highlight four significant bioactivity profiles (measured by p-values) as examples of this prediction. To assess broad cytotoxicity, we employed screening against a HepG2 cell line. In addition, transporter-mediated drug interactions are utilized in the characterization of DDIs using a P-glycoprotein (P-gp) assays. To profile potential P-gp activity, a differential cell viability was measured against two cell lines: a parental KB-3-1 human cervical adenocarcinoma cell line and the drug-resistant subline KB-8-5-11 that overexpresses P-gp.
To this end, we profiled both collections for potential CAR and/or PXR activity, employing a previously published 1536-well qHTS assay.
[1] Lee TD, et al. A High-Throughput Screen of a Library of Therapeutics Identifies Cytotoxic Substrates of P-glycoprotein. Mol Pharmacol. Nov 2019;96(5):629-640. doi:10.1124/mol.119.115964
PROTOCOL TABLE (as described by Inglese J, Shamu CE and Guy RK. 2007)
SEQUENCE No. (e.g., 1, 2, 3, etc.); PARAMETER (e.g., Cells, Incubation, Reagent, etc.); VALUE; DESCRIPTION.
1; Cells; 5 uL; KB-8-5-11 cells, white solid-bottom tissue treated Greiner plate.
2; Incubation; 4 hrs; 37C, 95% humidity, 5% CO2.
3; Compounds and control; 23 nL; Kalypsis pin tool (Wako USA) equipped with a 1536-well pin head to transfer to the assay plates.
4; Incubation; 72 hrs; 37C, 95% humidity, 5% CO2.
5; Reagent; 2.5 uL; CellTiter-Glo.
6; Centrifuge; 1000 RPM; 15 seconds.
7; Incubation; 30 min; room temperature.
8; Read; Luminescence; ViewLux plate reader.
NOTES (numbers refer to Sequence numbers above)
1. P-gp-overexpressing subline KB-8-5-11 were maintained in DMEM (Thermofisher catalog #11965) with 10% FBS and 1% penicillin/streptomycin at 37C in 5% CO2. For KB-8-5-11 cells, colchicine was added to the medium at a concentration of 100 ng/ml (after initial cell attachment). For the screen, assay medium was identical to culture medium except for KB-8-5-11, where colchicine was excluded from the medium. Briefly, 5 uL of cells at 1 x 10^5 cells/mL (500 cells/well) were dispensed into a 1536-well white solid-bottom tissue treated plate (Greiner Bio-One) using a Multidrop Combi dispenser.
2. Plates were incubated at 37C, 95% humidity, 5% CO2 for ~4 hours to allow for cell attachment.
3. Compounds and intraplate control (Bortezomib; final concentration range 228 pM - 7.5 uM) were transferred (16 nL) via pintool (Wako Automation), for a final concentration of 15.6 nM - 30.0 uM (most substances).
4. Plates were incubated for ~72 hours at 37C, 95% humidity, 5% CO2.
5. Plates were then dispensed with 2.5 uL of CellTiter-Glo.
6. The assay plates were centrifuged for 15 seconds at 1,000 RPM's.
7. The plates were incubated for 30-minute at room temperature.
8. […]

| SMILES | outcome |
| --- | --- |
| O=C1O[C@H]([C@@H](O)CO)C(O)=C1O | inactive |
| Nc1nc2ncc(CNc3ccc(C(=O)N[C@@H](CCC(=O)O)C(=O)O)cc3)nc2c(=O)[nH]1 | inactive |
| COc1ccc2cc3[n+](cc2c1OC)CCc1cc2c(cc1-3)OCO2 | inactive |
| OC[C@H]1O[C@@H](OCCc2ccc(O)cc2)[C@H](O)[C@@H](O)[C@H]1O | inactive |
| C/C=C/c1ccc(OC)cc1 | inactive |
| C[C@]12CC[C@H](O)CC1=CC[C@@H]1[C@@H]2CC[C@]2(C)C(=O)CC[C@@H]12 | inactive |
| O=C(/C=C/c1ccc(O)c(O)c1)O[C@@H]1C[C@@](OC(=O)/C=C/c2ccc(O)c(O)c2)(C(=O)O)C[C@@H](O)[C@@H]1O | inactive |
| OC1C(O)C(O)C(O)C(O)C1O (stereo unspecified) | inactive |
| Cn1c(=O)c2c(ncn2C)n(C)c1=O | inactive |
| NC(N)=NCCC[C@H](N)C(=O)O | inactive |
| O=c1ccc2ccccc2o1 | inactive |
